Consider eleven compounds from ChEMBL document CHEMBL3988442, “University of Dundee, Small-Polar-MMV Screening Library” (2021).

Molecules are shown by their SMILES. For some of these results: Potency and affinity values are given separately.

Common to all, as to set-up: scale not given: direction of the effect not stated beside the values
In assay [1] the target is Protein translocase subunit SecA (Escherichia coli (strain K12)) (UniProt P10408). Nature of the assay: Assay to Identify E. coli SecA ATPase Inhibitors. The note with it: 30 µM. It counts as functional.
In assay [2] the target is T1, Ubiquitin-activating enzyme e1, putative (Leishmania donovani (strain BPK282A1)) (UniProt E9BSI1).
T1 sequence (whole entry): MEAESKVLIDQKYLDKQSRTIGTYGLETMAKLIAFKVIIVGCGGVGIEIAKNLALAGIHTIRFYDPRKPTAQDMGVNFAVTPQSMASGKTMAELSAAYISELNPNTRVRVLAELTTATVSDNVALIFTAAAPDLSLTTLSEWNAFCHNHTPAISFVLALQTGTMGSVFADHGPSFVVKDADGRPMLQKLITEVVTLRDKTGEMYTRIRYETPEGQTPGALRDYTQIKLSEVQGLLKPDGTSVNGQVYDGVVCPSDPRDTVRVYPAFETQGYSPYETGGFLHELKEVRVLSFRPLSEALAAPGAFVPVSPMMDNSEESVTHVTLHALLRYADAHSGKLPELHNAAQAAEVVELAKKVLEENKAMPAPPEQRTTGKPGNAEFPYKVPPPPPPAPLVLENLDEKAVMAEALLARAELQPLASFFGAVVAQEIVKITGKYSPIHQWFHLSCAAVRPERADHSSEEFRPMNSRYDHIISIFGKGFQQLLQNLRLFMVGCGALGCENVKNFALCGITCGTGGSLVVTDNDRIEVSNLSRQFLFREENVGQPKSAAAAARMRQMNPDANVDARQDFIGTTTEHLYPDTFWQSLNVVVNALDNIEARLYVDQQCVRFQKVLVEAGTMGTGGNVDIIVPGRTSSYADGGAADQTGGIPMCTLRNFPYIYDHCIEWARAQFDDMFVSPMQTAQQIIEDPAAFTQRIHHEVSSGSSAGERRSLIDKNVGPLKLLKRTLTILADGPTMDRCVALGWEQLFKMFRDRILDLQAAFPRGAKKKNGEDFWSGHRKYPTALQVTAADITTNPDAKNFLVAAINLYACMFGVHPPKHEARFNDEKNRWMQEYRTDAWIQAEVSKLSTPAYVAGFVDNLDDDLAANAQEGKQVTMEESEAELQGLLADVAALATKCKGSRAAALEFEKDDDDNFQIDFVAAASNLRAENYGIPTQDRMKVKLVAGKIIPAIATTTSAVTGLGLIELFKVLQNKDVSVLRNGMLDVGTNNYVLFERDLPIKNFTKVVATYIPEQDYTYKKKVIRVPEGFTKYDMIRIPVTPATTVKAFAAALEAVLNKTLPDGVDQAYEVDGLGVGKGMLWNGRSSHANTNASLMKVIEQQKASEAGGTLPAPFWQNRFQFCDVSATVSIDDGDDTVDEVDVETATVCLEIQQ
Nature of the assay: Leishmania donovani Ubiquitin Activating Enzyme (LdE1). It counts as functional. As to conditions: 30 µM.

The target of assay [3] is AMP-activated protein kinase, AMPK (Homo sapiens) (UniProt P54646+O43741+P54619+Q9UGJ0+Q9Y478+Q13131+Q9UGI9). Nature of the assay: AMP-dependent Kinase enzyme assay. An in vitro enzyme assay that detects ADP turnover that is directly proportional to AMPK activity. This uses naive AMPK that is activated during the assay with MK-8722. The assay is classed as functional. As to conditions: 30 µM.

For assay [4], the target named is Sialic acid-binding Ig-like lectin 9 (Homo sapiens) (UniProt Q9Y336). The assay is described as follows: Hs-Siglec9 ALPHAscreen SOP 20170721. As to conditions: 10 µM.
The subject of assay [5] is Trypanosoma cruzi. The assay is described as follows: Trypanosoma cruzi phosphomannomutase and mannose-1-phosphate guanylyltransferase assay. The assay is classed as functional. As to conditions: 10 µM.
Assay [6] concerns the target T2, Arginase-2, mitochondrial (Homo sapiens) (UniProt P78540).
T2 sequence (whole entry): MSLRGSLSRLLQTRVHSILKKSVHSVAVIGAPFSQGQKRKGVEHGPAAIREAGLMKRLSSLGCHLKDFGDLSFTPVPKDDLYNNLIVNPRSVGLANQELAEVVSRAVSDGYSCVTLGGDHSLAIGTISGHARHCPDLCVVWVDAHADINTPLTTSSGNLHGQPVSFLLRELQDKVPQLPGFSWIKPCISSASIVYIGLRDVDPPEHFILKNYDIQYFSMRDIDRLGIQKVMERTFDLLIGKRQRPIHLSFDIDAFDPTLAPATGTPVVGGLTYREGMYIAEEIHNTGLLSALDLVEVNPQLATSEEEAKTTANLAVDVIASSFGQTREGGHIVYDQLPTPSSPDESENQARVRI
Nature of the assay: in vitro enzyme assay to detect the production of urea directly proportional to the activity of Arginase II. Also: in the data most compounds retested in dose-response had high values. It counts as functional. As to conditions: 33.3 µM.

The target of assay [7] is T3, Proteasome subunit beta (Trypanosoma cruzi) (UniProt O96673).
T3 sequence (whole entry): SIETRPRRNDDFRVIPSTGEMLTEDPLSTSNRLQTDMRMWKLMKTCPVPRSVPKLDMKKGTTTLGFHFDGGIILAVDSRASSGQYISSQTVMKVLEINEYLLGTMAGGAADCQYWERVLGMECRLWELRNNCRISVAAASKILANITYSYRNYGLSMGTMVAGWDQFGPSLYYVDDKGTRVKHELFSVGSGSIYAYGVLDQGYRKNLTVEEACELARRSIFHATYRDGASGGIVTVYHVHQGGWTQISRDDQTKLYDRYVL
Nature of the assay: Trypanosoma cruzi proteasome chymotrypsin-like activity (TcProtChymo) assay. Also: in the data most compounds retested in dose-response had high values. It counts as functional. The note with it: 9.37 µM.

For assay [8], the species on record is Homo sapiens. The assay is described as follows: To identify inhibition of the IFN signalling (Jak-Stat) pathway via expression of an eGFP reporter gene under the control of an IFN-stimulated response element (ISRE) containing MxA promoter. It counts as functional. The note with it: 30 µM. (In general: Reporter assays use an easily measured gene product as a stand-in for the process of interest.)

The target of assay [9] is T4, Tyrosyl-tRNA synthetase, putative (Trypanosoma cruzi (strain CL Brener)) (UniProt Q4DSP6).
T4 sequence (whole entry): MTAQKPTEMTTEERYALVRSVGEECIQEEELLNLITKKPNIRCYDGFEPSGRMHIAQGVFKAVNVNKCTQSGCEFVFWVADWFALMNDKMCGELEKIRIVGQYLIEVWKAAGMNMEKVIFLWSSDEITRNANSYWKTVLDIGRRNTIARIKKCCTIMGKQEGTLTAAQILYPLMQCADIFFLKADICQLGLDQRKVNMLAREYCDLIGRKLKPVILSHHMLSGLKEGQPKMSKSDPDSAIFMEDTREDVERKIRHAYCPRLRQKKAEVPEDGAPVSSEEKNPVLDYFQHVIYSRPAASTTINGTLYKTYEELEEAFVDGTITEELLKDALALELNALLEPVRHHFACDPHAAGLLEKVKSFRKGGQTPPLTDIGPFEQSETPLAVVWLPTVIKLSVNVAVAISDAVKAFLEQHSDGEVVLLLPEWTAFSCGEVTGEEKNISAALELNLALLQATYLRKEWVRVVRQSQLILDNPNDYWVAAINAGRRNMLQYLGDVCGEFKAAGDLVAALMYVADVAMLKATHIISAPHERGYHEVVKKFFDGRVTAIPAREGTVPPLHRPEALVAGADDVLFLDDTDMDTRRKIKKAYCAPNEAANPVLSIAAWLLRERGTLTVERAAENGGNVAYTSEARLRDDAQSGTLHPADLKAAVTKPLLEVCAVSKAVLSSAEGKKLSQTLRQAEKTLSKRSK
The assay is described as follows: Trypanosoma cruzi tyrosyl tRNA synthetase (TcYRS) _High Tyrosine SOP. Also: in the data most compounds retested in dose-response had high values. It counts as functional. As to conditions: 30 µM.

Assay [10] concerns the target T4, Tyrosyl-tRNA synthetase, putative (Trypanosoma cruzi (strain CL Brener)). The assay is described as follows: Trypanosoma cruzi tyrosyl tRNA synthetase (TcYRS) SOP. It counts as functional. The note with it: 30 µM.
Assay [11] addresses Chromo domain-containing protein 1 (Saccharomyces cerevisiae (strain ATCC 204508 / S288c) (Baker's yeast)) (UniProt P32657). Nature of the assay: ScCHD-1 Enzyme Inhibition Assay. Also: in the data most compounds retested in dose-response had high values. It counts as functional. The note with it: 30 µM.

Sequence of Sialic acid-binding Ig-like lectin 9 (Homo sapiens) (Q9Y336 whole entry): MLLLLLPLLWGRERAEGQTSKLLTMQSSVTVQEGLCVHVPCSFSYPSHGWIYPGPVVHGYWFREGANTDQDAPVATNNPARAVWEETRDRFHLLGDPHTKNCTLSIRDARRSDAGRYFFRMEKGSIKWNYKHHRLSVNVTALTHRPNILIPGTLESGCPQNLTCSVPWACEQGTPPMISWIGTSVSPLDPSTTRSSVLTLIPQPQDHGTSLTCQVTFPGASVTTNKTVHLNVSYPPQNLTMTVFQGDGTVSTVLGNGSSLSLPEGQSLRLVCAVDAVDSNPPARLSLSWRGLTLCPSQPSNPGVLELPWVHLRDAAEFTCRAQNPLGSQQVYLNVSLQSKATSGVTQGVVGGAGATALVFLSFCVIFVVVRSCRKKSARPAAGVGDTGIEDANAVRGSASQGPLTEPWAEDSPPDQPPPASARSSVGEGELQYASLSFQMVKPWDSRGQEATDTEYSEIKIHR
Sequence of Chromo domain-containing protein 1 (Saccharomyces cerevisiae (strain ATCC 204508 / S288c) (Baker's yeast)) (P32657 whole entry, the tested form may be a part): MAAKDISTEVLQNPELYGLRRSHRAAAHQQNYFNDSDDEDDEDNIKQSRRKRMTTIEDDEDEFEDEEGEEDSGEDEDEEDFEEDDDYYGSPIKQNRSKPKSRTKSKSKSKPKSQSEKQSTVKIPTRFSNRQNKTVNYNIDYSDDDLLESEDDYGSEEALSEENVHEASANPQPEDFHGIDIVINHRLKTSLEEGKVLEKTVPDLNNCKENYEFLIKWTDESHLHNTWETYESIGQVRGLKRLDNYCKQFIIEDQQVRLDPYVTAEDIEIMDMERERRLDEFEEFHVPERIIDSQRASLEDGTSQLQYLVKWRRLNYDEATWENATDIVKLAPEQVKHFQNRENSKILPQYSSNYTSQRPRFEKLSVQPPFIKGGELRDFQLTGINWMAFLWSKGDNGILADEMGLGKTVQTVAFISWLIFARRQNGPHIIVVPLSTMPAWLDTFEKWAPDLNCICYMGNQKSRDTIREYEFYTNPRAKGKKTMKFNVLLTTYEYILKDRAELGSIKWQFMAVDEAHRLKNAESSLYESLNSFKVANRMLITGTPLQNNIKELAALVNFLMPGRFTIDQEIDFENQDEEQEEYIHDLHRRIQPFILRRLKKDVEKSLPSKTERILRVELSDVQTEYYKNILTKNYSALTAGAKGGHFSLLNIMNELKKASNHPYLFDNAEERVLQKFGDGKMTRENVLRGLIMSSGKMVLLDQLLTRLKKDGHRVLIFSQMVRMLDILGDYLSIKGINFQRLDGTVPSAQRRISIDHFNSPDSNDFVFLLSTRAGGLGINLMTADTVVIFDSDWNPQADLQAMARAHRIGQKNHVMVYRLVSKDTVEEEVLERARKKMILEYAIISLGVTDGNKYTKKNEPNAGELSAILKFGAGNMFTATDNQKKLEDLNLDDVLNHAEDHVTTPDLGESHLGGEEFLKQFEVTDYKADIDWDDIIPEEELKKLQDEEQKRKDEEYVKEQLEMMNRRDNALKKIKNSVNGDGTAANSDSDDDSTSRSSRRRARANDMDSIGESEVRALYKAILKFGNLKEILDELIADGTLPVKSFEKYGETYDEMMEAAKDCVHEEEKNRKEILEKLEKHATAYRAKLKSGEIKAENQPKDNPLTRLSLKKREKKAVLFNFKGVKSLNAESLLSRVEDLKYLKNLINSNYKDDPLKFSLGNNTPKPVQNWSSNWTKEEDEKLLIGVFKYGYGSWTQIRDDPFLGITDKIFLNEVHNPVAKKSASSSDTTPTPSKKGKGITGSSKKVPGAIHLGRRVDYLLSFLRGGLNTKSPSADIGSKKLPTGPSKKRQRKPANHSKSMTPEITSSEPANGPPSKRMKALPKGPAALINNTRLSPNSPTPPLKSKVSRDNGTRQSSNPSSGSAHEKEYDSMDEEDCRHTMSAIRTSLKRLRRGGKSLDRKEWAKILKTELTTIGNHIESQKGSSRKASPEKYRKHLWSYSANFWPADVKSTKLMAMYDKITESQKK
Sequence of Protein translocase subunit SecA (Escherichia coli (strain K12)) (P10408 whole entry): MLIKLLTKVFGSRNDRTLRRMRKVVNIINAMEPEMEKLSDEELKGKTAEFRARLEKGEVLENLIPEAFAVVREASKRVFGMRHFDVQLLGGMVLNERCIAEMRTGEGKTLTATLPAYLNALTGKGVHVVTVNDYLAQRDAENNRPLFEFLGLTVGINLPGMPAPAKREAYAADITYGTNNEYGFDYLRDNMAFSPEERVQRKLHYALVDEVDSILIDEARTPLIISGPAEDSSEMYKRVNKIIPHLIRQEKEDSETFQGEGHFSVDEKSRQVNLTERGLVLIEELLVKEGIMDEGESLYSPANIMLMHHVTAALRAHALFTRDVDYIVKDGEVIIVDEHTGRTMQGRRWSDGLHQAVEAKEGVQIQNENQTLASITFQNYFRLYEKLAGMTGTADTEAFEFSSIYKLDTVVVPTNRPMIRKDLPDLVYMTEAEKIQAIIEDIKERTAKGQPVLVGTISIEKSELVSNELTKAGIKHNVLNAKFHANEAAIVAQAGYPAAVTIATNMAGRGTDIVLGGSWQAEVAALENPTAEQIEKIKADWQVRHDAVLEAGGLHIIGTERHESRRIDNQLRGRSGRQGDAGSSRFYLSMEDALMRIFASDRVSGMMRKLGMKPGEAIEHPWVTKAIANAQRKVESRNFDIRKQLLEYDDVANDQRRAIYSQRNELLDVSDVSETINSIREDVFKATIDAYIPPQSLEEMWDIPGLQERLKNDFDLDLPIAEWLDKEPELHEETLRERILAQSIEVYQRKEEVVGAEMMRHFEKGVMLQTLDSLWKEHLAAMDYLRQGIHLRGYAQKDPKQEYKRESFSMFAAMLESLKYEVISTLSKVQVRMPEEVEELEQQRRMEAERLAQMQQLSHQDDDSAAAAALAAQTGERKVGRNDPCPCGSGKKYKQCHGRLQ

Turning to `CCN(CC)S(=O)(=O)N1CCCC(c2ccc(C(=O)O)cc2)C1` (stereo unspecified), the Percent Effect in assay [1] was -1.63%; in assay [2] it was -2.7%; in assay [3], 0.184%; in assay [4] it was 8.84%; in assay [5], -4.44%; in [6] it was -4.76%. For the same compound, the Percent Effect is 0.69% in assay [7]; -0.683% in assay [8]; 2.65% in [9]; 0% in assay [10]; -0.737% in assay [11].
As to `Cc1cc(C)n(CC2CCCCN2CC(=O)Nc2nncs2)n1` (stereo unspecified), the Percent Effect in assay [1] was -3.75%; in assay [2], 8%; in assay [3], -5.11%; in assay [4] it was 15%; in [5], 7.69%; in assay [6], 14.6%. Besides, the Percent Effect in [7] is 0.349%; in [8] it was 13.2%; in assay [9], 6.01%; in assay [10], 16.1%; in assay [11] it was -8.51%.
As to `Cc1cccc(CN2CCC3(CCCN(C(=O)NC4CC4)C3)C2=O)n1` (stereo unspecified), the Percent Effect in assay [1] is -0.773%; in assay [2], 10.4%; in assay [3], -9.14%; in assay [4], -16.1%; in [5], -7.99%; in assay [6], 5.81%. In addition, the Percent Effect is 6.79% in assay [7]; 11.4% in assay [8]; 1.06% in [9]; 1.28% in [10]; -9.83% in assay [11].
Turning to `COc1ccc(C2OC(COc3ccccc3Br)=NN2C(C)=O)cc1` (stereo unspecified), the Percent Effect in assay [1] was -1.41%; in [2] it was 13%; in assay [3], -0.88%; in assay [4], -8.22%; in assay [5] it was -5.23%; in assay [6], 3.23%. Also, the Percent Effect is 9.22% in assay [7]; 4.18% in assay [8]; 0% in [9]; 1.28% in assay [10]; -8.68% in [11].
For `Cc1nn(CC(=O)N2CCN(c3ccncc3)CC2)c(C)c1Cl`, the Percent Effect in assay [1] was -3.26%; in [2], 10.5%; in assay [3] it was 1.94%; in assay [4], 4.31%; in assay [5], 1.66%; in [6], -18.9%. The Percent Effect in assay [7] is 12.6%; in assay [8] it was 16.3%; in assay [9], 5.32%; in assay [10], 15.6%; in assay [11], -7.63%.
As for `CC(NC(=O)NCCCNS(C)(=O)=O)c1ccncc1` (stereo unspecified), the Percent Effect in assay [1] was -4.34%; in assay [2], 6.33%; in assay [3], 4.73%; in assay [4], 0.18%; in assay [5] it was -2.97%; in assay [6], -1.5%. Also, the Percent Effect in assay [7] is 8.4%; in assay [8] it was -9.13%; in assay [9], 12.5%; in assay [10], 17.7%; in assay [11], -4.71%.
Turning to `O=C(C1CCCc2[nH]ncc21)N1CCCCCC1` (stereo unspecified), the Percent Effect in assay [1] was -3.72%; in assay [2], 5.41%; in [3] it was -4.75%; in assay [4], 2.71%; in [5], -2.64%; in [6], -1.24%. Besides, the Percent Effect in assay [7] is 11.2%; in assay [8], 0.454%; in assay [9], 2.15%; in [10], 6.17%; in assay [11], -3.22%.
Regarding `Cc1nc(Nc2ncccn2)cc(C2CCCN2CC(C)C)n1` (stereo unspecified), the Percent Effect in [1] was -6.07%; in assay [2], 5.33%; in assay [3] it was 4.6%; in assay [4], -0.413%; in [5] it was -1.38%; in assay [6] it was -2.56%. Also, the Percent Effect in assay [7] was -1.5%; in assay [8] it was 0.824%; in assay [9], 2.13%; in assay [10] it was 6.41%; in [11] it was -1.78%.
Turning to `CCC(CC)c1cc(CNC(=O)N2CCCC(N(C)C)C2)on1` (stereo unspecified), the Percent Effect was -3.85% in assay [1]; 8.11% in assay [2]; -7.08% in assay [3]; 17.6% in [4]; 6.55% in assay [5]; 0.248% in assay [6]. In addition, the Percent Effect in assay [7] is 12.8%; in [8], 7.88%; in assay [9] it was 6.45%; in assay [10], 13.6%; in assay [11] it was -6.35%.
As for `O=C1CCC2(CCN(Cc3cc(F)ccc3Cl)CC2)CN1C1CCCC1`, the Percent Effect in assay [1] was 0.0694%; in [2], 13.3%; in assay [3] it was -4.38%; in [4], 3.44%; in assay [5] it was 3.99%; in assay [6], 0%. The Percent Effect in assay [7] is 18.1%; in assay [8] it was 18.2%; in [9], 7.1%; in [10] it was 13.6%; in assay [11] it was -2.27%.
Turning to `CCc1c(C)nc2n(c1=O)CC(C(=O)Nc1nc3c(s1)CCCC3)CS2` (stereo unspecified), the Percent Effect in assay [1] was -2.52%; in [2], 13%; in assay [3], 6.33%; in [4], 7.47%; in assay [5] it was 2.86%; in [6], -4.52%. The Percent Effect in assay [7] was 7.66%; in assay [8], 18.6%; in assay [9], 6.35%; in assay [10] it was 14.1%; in assay [11], -8.32%.
